Records with an inconclusive call do not appear. Active and inactive are the calls of the source. Unless noted, calls follow the shape of the dose curve; as a rule, active = well fitted curve in the direction sought with a large enough effect in the repeat runs; inconclusive = weak or mixed curves; inactive = no such curve, though single readings can be large; an effect the other way counts as inactive or inconclusive.
Experiments:
[1] = qHTS assay to identify aromatase inhibitors - cell viability counter screen (AID 743084);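 also: cells stimulated with testosterone during compound exposure; nearly all actives have a fitted effect of over 55% in size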
[2] = target: Aryl hydrocarbon receptor (Homo sapiens) (UniProt P35869); assay: qHTS assay to identify small molecule that activate the aryl hydrocarbon receptor (AhR) signaling pathway (AID 743085);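 also: HG2L7.5c1 human HepG2 liver cells with stably integrated DRE-driven firefly reporter; series mostly up to about 70 µM; nearly all actives have a fitted effect of over 15% in size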
In short: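 AhR agonist activity is inferred from enhanced light output of a DRE-controlled firefly luciferase reporter in HepG2 cells, measured with ONE-Glo following 24 h treatment at 37C.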

[3] = qHTS assay to identify small molecule that activate the aryl hydrocarbon receptor (AhR) signaling pathway - cell viability counter screen (AID 743086);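 also: HepG2 liver cells carrying the AhR DRE luciferase reporter; series mostly up to about 70 µM; nearly all actives have a fitted effect of over 45% in size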
In short: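 HepG2-AhR-luc (HG2L7.5c1) cells, 4000/well, were preincubated 5 h at 37C, exposed to compound in qHTS format for 24 hr at 37C, then given CellTiter-Fluor for 30 min; viability was read as fluorescence in the reporter wells.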

[4] = target: Peroxisome proliferator-activated receptor gamma (Homo sapiens) (UniProt P37231); assay: qHTS assay to identify small molecule agonists of the peroxisome proliferator-activated receptor gamma (PPARg) signaling pathway (AID 743094; active = well fitted activation curve with a large enough effect in the signal ratio in the repeat runs, not every such curve was filed as active; the % refers to the signal ratio)
In short: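 Agonist activity was taken from a beta-lactamase reporter (FRET substrate, 1 h at room temperature) in HEK293H cells carrying a PPARg UAS-bla construct. Compounds in DMSO were incubated 17 h at 37C after a 5 h cell pre-incubation.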

[5] = target: Peroxisome proliferator-activated receptor gamma (Homo sapiens) (UniProt P37231); assay: qHTS assay to identify small molecule antagonists of the peroxisome proliferator-activated receptor gamma (PPARg) signaling pathway (AID 743191; calls by dose curve; also: series mostly up to about 63 µM; nearly all actives have a fitted effect of over 30% in size)
In short: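 GeneBLAzer PPARg UAS-bla HEK293H cells carrying a UAS-driven beta-lactamase reporter were plated at 3000 cells/well, preincubated 5 h at 37C, then given compound for 17 h at 37C; LiveBLAzer B/G FRET substrate was read after 1 h at room temperature.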

[6] = qHTS assay for small molecule agonists of the antioxidant response element (ARE) signaling pathway (AID 743202; active = well fitted activation curve with a large enough effect in the signal ratio in the repeat runs, not every such curve was filed as active; the % refers to the signal ratio)
In short: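 Following a 16 h, 37 C exposure of reporter HepG2 cells (ARE-driven beta-lactamase, 2,000 cells/well) to compounds, FRET substrate was applied for 2 h at room temperature and fluorescence intensity recorded.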

[7] = qHTS assay for small molecule agonists of the antioxidant response element (ARE) signaling pathway - cell viability counter screen (AID 743203; calls by dose curve; also: nearly all actives have a fitted effect of over 55% in size)
In short: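 Viability counter screen: CellTiter-Glo luminescence, read after 30 min at room temperature, in ARE-bla HepG2 wells. Compound exposure lasted 16 h at 37C/5% CO2, following a 5 h pre-incubation of the cells after plating.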

[8] = qHTS assay for small molecule activators of the heat shock response signaling pathway - cell viability counter screen (AID 743209); also: nearly all actives have a fitted effect of over 50% in size
In short: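 Cytotoxicity counter screen run in the same wells as the heat-shock bla reporter assay: HeLa HSE-bla cells, 5 h compound exposure at 37 C, viability read by CellTiter-Glo luminescence.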

[9] = qHTS assay for small molecule activators of the heat shock response signaling pathway (AID 743210; active = well fitted activation curve with a large enough effect in the signal ratio in the repeat runs, with a control signal flat, not every such curve was filed as active; the % refers to the signal ratio; also: series mostly up to about 63 µM)
In short: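 Heat shock element–beta-lactamase HeLa reporter cells; qHTS with compounds for 5 h at 37 C; detection by FRET substrate fluorescence after 2.5 h at RT.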

[10] = qHTS assay to identify small molecule agonists of the peroxisome proliferator-activated receptor delta (PPARd) signaling pathway - cell viability counter screen (AID 743211); also: nearly all actives have a fitted effect of over 55% in size
In short: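 qHTS cell viability: PPARd-bla HEK293H; 17 h cpd, 37C; CellTiter-Glo, luminescence at 30 min RT.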

[11] = qHTS assay to identify small molecule antagonists of the peroxisome proliferator-activated receptor delta (PPARd) signaling pathway - cell viability counter screen (AID 743213); also: nearly all actives have a fitted effect of over 50% in size
In short: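 Luminescence from CellTiter-Glo, added after the bla read and incubated 30 min at room temperature, gives viability of HEK293H PPARd-bla cells exposed to compounds for 17 h at 37 C with 300 nM L165041.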

[12] = qHTS assay to identify small molecule agonists of the farnesoid-X-receptor (FXR) signaling pathway - cell viability counter screen (AID 743218); also: nearly all actives have a fitted effect of over 45% in size
In short: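 Viability counter screen in the same wells: CellTiter-Glo luminescence, 30 min room-temperature incubation, measured after the beta-lactamase read. Cells were GeneBLAzer FXR-UAS-bla HEK 293T, compound-treated 16 h at 37C.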

[13] = qHTS assay to identify small molecule antagonists of the farnesoid-X-receptor (FXR) signaling pathway - cell viability counter screen (AID 743221; active = well fitted cell-killing curve with a large enough effect in the repeat runs, not every such curve was filed as active; also: nearly all actives have a fitted effect of over 50% in size)
In short: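 After a 5 h settling period, FXR-bla HEK 293T cells receive compound and chenodeoxycholic acid (50 uM final) and incubate 16 h at 37 C; CellTiter-Glo luminescence, read after 30 min at room temperature, reports cell viability.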

[14] = target: Vitamin D3 receptor (Homo sapiens) (UniProt P11473); assay: qHTS assay to identify small molecule agonists of the vitamin D receptor (VDR) signaling pathway (AID 743222; calls by dose curve)
In short: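 Agonist mode, beta-lactamase reporter: fluorescence from LiveBLAzer B/G FRET substrate (2 h, room temperature) read after 16 h compound treatment at 37 C of VDR-bla cells, which were pre-incubated 4 h after seeding.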

[15] = target: Vitamin D3 receptor (Homo sapiens) (UniProt P11473); assay: qHTS assay to identify small molecule antagonists of the vitamin D receptor (VDR) signaling pathway (AID 743223; active = well fitted inhibition curve with a large enough effect in the signal ratio in the repeat runs, not every such curve was filed as active; the % refers to the signal ratio)
In short: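 Reporter line VDR-bla; stimulus 1alpha,25-(OH)2 vitamin D3, 3 nM final; compound co-addition, 16 h 37C/5% CO2; LiveBLAzer B/G substrate 2 h RT; fluorescence intensity.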

[16] = qHTS assay to identify small molecule antagonists of the peroxisome proliferator-activated receptor gamma (PPARg) signaling pathway - cell viability counter screen (AID 743194); also: nearly all actives have a fitted effect of over 55% in size
In short: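 PPARg-UAS-bla HEK293H cells were plated, rested 5 h at 37 C, then treated with compounds plus rosiglitazone (50 nM final) for 17 h at 37 C; viability was then read by CellTiter-Glo luminescence after 30 min at room temperature.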

[17] = target: Peroxisome proliferator-activated receptor delta (Homo sapiens) (UniProt Q03181); assay: qHTS assay to identify small molecule agonists of the peroxisome proliferator-activated receptor delta (PPARd) signaling pathway (AID 743212; calls by dose curve)
In short: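 Beta-lactamase reporter read by fluorescence (LiveBLAzer B/G FRET, 2 h, room temperature). Test agents, in DMSO, incubated at 37 C with PPARd-bla HEK293H cells.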

[18] = target: Peroxisome proliferator-activated receptor delta (Homo sapiens) (UniProt Q03181); assay: qHTS assay to identify small molecule antagonists of the peroxisome proliferator-activated receptor delta (PPARd) signaling pathway (AID 743215; active = well fitted inhibition curve with a large enough effect in the signal ratio in the repeat runs, not every such curve was filed as active; the % refers to the signal ratio;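 also: cells stimulated with agonist L165041 at 300 nM final during compound exposure; series mostly up to about 62 µM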)
In short: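 Agonist L165041 (300 nM final) added with compound to PPARd-bla HEK293H UAS-bla reporter cells; 17 h incubation at 37 C. Read-out: LiveBLAzer FRET substrate, 2 h at room temperature, fluorescence intensity.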

[19] = target: Bile acid receptor (Homo sapiens) (UniProt Q96RI1); assay: qHTS assay to identify small molecule antagonists of the farnesoid-X-receptor (FXR) signaling pathway (AID 743217; active = well fitted inhibition curve with a large enough effect in the signal ratio in the repeat runs, not every such curve was filed as active; the % refers to the signal ratio)
In short: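 Antagonist mode: chenodeoxycholic acid at 50 uM final stimulates a UAS-driven beta-lactamase reporter in HEK 293T FXR-bla cells during 16 h, 37C compound exposure. Read-out is FRET substrate fluorescence after 2 h at room temperature.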

[20] = target: Bile acid receptor (Homo sapiens) (UniProt Q96RI1); assay: qHTS assay to identify small molecule agonists of the farnesoid-X-receptor (FXR) signaling pathway (AID 743220; active = well fitted activation curve with a large enough effect in the signal ratio in the repeat runs, not every such curve was filed as active; the % refers to the signal ratio)
In short: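 FXR-UAS-bla HEK 293T cells carrying a UAS-driven beta-lactamase reporter were plated for 5 h at 37C/5% CO2, then exposed to DMSO-dissolved Tox21 10K compounds for 16 h at 37C. A LiveBLAzer B/G FRET substrate was loaded for 2 h at room temperature before fluorescence reading.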

Measured: Potency

Sequence of Aryl hydrocarbon receptor (Homo sapiens) (P35869 whole entry, looked up): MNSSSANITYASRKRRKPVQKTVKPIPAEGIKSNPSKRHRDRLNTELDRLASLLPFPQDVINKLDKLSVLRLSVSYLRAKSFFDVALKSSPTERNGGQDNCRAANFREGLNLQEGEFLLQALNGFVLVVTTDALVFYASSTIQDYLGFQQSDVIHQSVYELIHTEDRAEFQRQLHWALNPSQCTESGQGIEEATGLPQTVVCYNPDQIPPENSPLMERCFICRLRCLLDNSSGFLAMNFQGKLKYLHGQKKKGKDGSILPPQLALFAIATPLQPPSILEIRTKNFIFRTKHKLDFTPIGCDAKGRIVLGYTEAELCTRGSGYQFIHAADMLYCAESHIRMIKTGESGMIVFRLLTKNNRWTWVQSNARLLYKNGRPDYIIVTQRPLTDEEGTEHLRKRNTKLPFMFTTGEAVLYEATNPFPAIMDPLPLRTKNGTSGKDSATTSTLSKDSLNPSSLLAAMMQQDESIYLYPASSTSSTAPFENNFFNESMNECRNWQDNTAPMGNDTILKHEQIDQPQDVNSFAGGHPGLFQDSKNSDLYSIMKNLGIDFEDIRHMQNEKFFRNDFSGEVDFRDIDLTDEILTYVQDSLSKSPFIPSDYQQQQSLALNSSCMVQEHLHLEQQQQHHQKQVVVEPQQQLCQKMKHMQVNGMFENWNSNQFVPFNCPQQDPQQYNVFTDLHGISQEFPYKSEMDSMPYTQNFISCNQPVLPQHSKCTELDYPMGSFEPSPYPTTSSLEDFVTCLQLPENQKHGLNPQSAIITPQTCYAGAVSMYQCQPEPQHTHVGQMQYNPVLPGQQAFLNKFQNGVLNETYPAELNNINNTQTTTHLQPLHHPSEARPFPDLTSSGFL
Sequence of Peroxisome proliferator-activated receptor delta (Homo sapiens) (Q03181 whole entry, looked up): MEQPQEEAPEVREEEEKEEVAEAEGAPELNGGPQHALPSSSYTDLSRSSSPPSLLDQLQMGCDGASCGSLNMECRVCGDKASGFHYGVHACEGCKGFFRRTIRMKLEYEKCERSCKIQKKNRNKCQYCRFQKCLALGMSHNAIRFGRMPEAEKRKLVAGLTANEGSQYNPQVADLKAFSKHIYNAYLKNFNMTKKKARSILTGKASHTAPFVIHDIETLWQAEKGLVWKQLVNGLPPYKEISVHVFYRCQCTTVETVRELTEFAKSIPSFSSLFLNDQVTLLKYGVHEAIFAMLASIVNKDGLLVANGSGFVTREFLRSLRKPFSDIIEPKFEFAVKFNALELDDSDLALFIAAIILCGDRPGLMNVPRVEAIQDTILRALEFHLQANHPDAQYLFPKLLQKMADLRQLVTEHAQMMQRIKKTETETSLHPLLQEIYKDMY
Sequence of Vitamin D3 receptor (Homo sapiens) (P11473 whole entry, looked up): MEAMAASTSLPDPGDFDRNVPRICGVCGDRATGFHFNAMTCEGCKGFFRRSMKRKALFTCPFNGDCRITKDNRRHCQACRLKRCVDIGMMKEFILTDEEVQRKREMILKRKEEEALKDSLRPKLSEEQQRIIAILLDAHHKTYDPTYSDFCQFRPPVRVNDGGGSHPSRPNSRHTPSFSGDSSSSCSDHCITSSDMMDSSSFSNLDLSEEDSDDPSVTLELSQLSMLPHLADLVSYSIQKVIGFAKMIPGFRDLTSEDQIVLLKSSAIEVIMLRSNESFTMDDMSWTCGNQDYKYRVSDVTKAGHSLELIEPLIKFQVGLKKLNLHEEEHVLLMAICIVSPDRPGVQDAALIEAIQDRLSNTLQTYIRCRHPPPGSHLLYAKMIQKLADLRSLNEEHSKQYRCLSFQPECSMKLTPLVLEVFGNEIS
Sequence of Bile acid receptor (Homo sapiens) (Q96RI1 whole entry, looked up): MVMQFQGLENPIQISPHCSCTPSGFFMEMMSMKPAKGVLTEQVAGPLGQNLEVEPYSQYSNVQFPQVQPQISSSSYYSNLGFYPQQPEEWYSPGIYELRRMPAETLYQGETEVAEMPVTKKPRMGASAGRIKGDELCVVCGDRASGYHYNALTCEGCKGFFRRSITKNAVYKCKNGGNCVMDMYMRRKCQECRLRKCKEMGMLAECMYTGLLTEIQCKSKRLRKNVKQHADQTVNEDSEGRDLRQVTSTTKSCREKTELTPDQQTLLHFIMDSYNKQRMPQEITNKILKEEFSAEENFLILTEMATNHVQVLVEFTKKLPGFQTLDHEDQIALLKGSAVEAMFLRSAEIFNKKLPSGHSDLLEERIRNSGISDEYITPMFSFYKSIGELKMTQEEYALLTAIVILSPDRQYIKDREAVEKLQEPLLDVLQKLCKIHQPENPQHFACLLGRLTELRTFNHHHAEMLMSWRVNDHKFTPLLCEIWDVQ
Sequence of Peroxisome proliferator-activated receptor gamma (Homo sapiens) (P37231 whole entry, looked up): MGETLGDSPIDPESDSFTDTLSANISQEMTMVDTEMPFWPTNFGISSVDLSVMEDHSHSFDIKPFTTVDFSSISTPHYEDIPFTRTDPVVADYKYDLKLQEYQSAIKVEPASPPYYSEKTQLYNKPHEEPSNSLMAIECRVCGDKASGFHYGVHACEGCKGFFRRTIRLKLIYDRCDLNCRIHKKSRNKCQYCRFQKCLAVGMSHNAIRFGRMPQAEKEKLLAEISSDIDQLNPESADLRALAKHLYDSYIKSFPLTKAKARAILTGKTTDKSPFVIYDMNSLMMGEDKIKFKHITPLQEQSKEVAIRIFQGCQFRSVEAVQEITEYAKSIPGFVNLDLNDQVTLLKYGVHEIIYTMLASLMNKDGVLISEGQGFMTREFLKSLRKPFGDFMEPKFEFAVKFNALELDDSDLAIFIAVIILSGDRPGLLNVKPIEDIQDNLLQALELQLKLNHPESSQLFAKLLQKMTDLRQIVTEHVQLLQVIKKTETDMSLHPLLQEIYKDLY

CN(C)CCCNCCCN(C)C
not listed: [16] | [17] | [18] | [19] | [20]
inactive: all other assays above

COC(=O)c1cc(C(=O)OC)cc(S(=O)(=O)O)c1
not listed: [6] | [8] | [9]
inactive: all other assays above

CC(=O)N(CC(O)CO)c1c(I)c(C(=O)NCCO)c(I)c(C(=O)NCC(O)CO)c1I (stereo not drawn)
not listed: [6] | [9]
inactive: all other assays above

CC(C)NC(=O)NC(C)C
not listed: [6] | [12] | [17]
inactive: all other assays above

CCc1nccnc1CC
not listed: [6] | [19] | [20]
inactive: all other assays above

CCCCCOC(=O)CCCCC
not listed: [5] | [19] | [20]
inactive: all other assays above

NC(=O)c1ccc([N+](=O)[O-])cc1
not listed: [6] | [9] | [15] | [19] | [20]
inactive: all other assays above

O=C1CC2CC1C1CCCC21 (stereo not drawn)
not listed: [6] | [14] | [15]
inactive: all other assays above

CCOC(C)(C)C
not listed: [6]
inactive: all other assays above

CN1C(=O)N(C)C(O)C1O (stereo not drawn)
not listed: [9] | [10] | [19] | [20]
inactive: all other assays above

c1ccc(CC2=NCCN2)cc1
not listed: [11] | [12] | [14] | [15] | [16] | [17] | [18]
inactive: all other assays above

CCCCCCCCCCCCCCCCC
not listed: [7] | [9] | [17]
inactive: all other assays above

OCCCC1CCCCC1
not listed: [5] | [14] | [15] | [19] | [20]
inactive: all other assays above

CC(C)c1cc2c(cc1S(=O)(=O)O)[C@@]1(C)CCC[C@@](C)(C(=O)O)[C@@H]1CC2
not listed: [8] | [11] | [17] | [18] | [19] | [20]
inactive: all other assays above

FC1(F)C(F)(F)C(F)(F)C2(F)C(F)(F)C(F)(F)C(F)(F)C(F)(F)C2(F)C1(F)F (stereo not drawn)
not listed: [6] | [7] | [9] | [15] | [17]
inactive: all other assays above

ClC(Cl)(Br)Br
not listed: [5] | [19] | [20]
inactive: all other assays above

C=C(C)CS(=O)(=O)O
not listed: [6] | [9] | [13] | [14] | [15] | [17]
inactive: all other assays above
